Measurements published in PubChem BioAssay AID1159580 (chemical genetic matrix, 2015).
Screen size: about 5,500 compounds; about 2,000 (36%) were called active. Another 18% or so got no clear call; they are omitted. Cut-off read from the data, not from the text of the source: active = normalized growth mostly below about 0.91 (no sharp cut-off); inconclusive = no clear call, values can overlap the other calls; inactive = mostly above about 0.92. The list shows a part of the results.

Test: chemical genetic growth profiling, strain panel (AID 1159580);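 note: tested at 20 µM; growth read once vehicle control cultures reached saturation at 30 °C; 1 = growth at the plate median or of vehicle wells; lower values mean less growth of the strain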
Details: growth OD

Measured: normalized growth

NS(=O)(=O)c1cc2c(cc1C(F)(F)F)NC(Cc1ccccc1)NS2(=O)=O (centres undefined)
inactive: S. cerevisiae deletion strains, locus YJR066W, strain TOR1, stronger effect = lower value 0.949 | S. cerevisiae deletion strains, locus YKL009W, strain mrt4, stronger effect = lower value 0.983 | S. cerevisiae deletion strains, locus YKL068W, stronger effect = lower value 1 | S. cerevisiae deletion strains, locus YKL085W, strain MDH1 (second series), stronger effect = lower value 0.999 | S. cerevisiae deletion strains, locus YKL085W, strain MDH1, stronger effect = lower value 0.999 | S. cerevisiae deletion strains, locus YKL160W, strain elf1, stronger effect = lower value 0.977 | S. cerevisiae deletion strains, locus YKL190W, strain CNB1, stronger effect = lower value 1 | S. cerevisiae deletion strains, locus YKR001C, strain vps1, stronger effect = lower value 0.982 | S. cerevisiae deletion strains, locus YKR026C, strain gcn3, stronger effect = lower value 0.998 | S. cerevisiae deletion strains, locus YKR091W, strain srl3, stronger effect = lower value 0.982 | S. cerevisiae deletion strains, locus YLL001W, strain dnm1, stronger effect = lower value 0.981 | S. cerevisiae deletion strains, locus YLL026W, stronger effect = lower value 0.991 | S. cerevisiae deletion strains, locus YLL041C, strain sdh2, stronger effect = lower value 0.985 | S. cerevisiae deletion strains, locus YLR027C, strain aat2, stronger effect = lower value 0.985 | S. cerevisiae deletion strains, locus YLR039C, strain RIC1, stronger effect = lower value 1.04 | S. cerevisiae deletion strains, locus YLR058C, strain SHM2, stronger effect = lower value 1 | S. cerevisiae deletion strains, locus YLR102C, strain apc9, stronger effect = lower value 1.01 | S. cerevisiae deletion strains, locus YLR113W, strain HOG1, stronger effect = lower value 0.983 | S. cerevisiae deletion strains, locus YLR221C, strain rsa3, stronger effect = lower value 0.973 | S. cerevisiae deletion strains, locus YLR258W, strain gsy2, stronger effect = lower value 0.993 | S. cerevisiae deletion strains, locus YLR262C, strain YPT6 (second series), stronger effect = lower value 0.987 | S. cerevisiae deletion strains, locus YLR262C, strain YPT6, stronger effect = lower value 1.01 | S. cerevisiae deletion strains, locus YLR268W, strain sec22, stronger effect = lower value 0.999 | S. cerevisiae deletion strains, locus YLR320W, strain mms22, stronger effect = lower value 0.957 | S. cerevisiae deletion strains, locus YLR330W, strain CHS5, stronger effect = lower value 1.01 | S. cerevisiae deletion strains, locus YLR342W, strain FKS1 (second series), stronger effect = lower value 1.06 | S. cerevisiae deletion strains, locus YLR342W, strain FKS1, stronger effect = lower value 0.988 | S. cerevisiae deletion strains, locus YLR357W, strain rsc2, stronger effect = lower value 0.978 | S. cerevisiae deletion strains, locus YLR370C, strain arc18, stronger effect = lower value 0.983 | S. cerevisiae deletion strains, locus YLR371W, strain rom2, stronger effect = lower value 1.01 | S. cerevisiae deletion strains, locus YLR384C, strain iki3, stronger effect = lower value 0.986 | S. cerevisiae deletion strains, locus YLR418C, strain cdc73, stronger effect = lower value 1.01 | S. cerevisiae deletion strains, locus YML016C, strain PPZ1, stronger effect = lower value 1.01 | S. cerevisiae deletion strains, locus YML032C, strain rad52, stronger effect = lower value 0.983 | S. cerevisiae deletion strains, locus YML120C, strain ndi1, stronger effect = lower value 0.981 | S. cerevisiae deletion strains, locus YML124C, strain tub3, stronger effect = lower value 1 | S. cerevisiae deletion strains, locus YMR058W, strain fet3, stronger effect = lower value 0.97 | S. cerevisiae deletion strains, locus YMR078C, strain ctf18, stronger effect = lower value 1 | S. cerevisiae deletion strains, locus YMR125W, strain sto1, stronger effect = lower value 1.01 | S. cerevisiae deletion strains, locus YMR129W, stronger effect = lower value 0.992 | S. cerevisiae deletion strains, locus YMR205C, strain PFK2, stronger effect = lower value 0.978 | S. cerevisiae deletion strains, locus YMR223W, strain ubp8, stronger effect = lower value 1.02 | S. cerevisiae deletion strains, locus YMR231W, strain pep5, stronger effect = lower value 1 | S. cerevisiae deletion strains, locus YMR307W, strain GAS1, stronger effect = lower value 1.06 | S. cerevisiae deletion strains, locus YNL067W, strain RPL9B, stronger effect = lower value 0.985 | S. cerevisiae deletion strains, locus YNL071W, strain lat1, stronger effect = lower value 0.994 | S. cerevisiae deletion strains, locus YNL153C, strain GIM3, stronger effect = lower value 0.975 | S. cerevisiae deletion strains, locus YNL183C, strain NPR1, stronger effect = lower value 0.927 | S. cerevisiae deletion strains, locus YNL209W, strain ssb2, stronger effect = lower value 0.993 | S. cerevisiae deletion strains, locus YNL233W, strain BNI4, stronger effect = lower value 0.993 | S. cerevisiae deletion strains, locus YNL248C, strain rpa49, stronger effect = lower value 0.996 | S. cerevisiae deletion strains, locus YNL250W, strain rad50, stronger effect = lower value 1.01 | S. cerevisiae deletion strains, locus YNL271C, strain bni1, stronger effect = lower value 1.01 | S. cerevisiae deletion strains, locus YNL298W, strain CLA4, stronger effect = lower value 1.02 | S. cerevisiae deletion strains, locus YNL307C, strain MCK1, stronger effect = lower value 1.01 | S. cerevisiae deletion strains, locus YNL322C, strain KRE1 (second series), stronger effect = lower value 0.992 | S. cerevisiae deletion strains, locus YNR049C, strain mso1, stronger effect = lower value 0.986 | S. cerevisiae deletion strains, locus YNR052C, strain pop2, stronger effect = lower value 1.01 | S. cerevisiae deletion strains, locus YOL006C, strain TOP1, stronger effect = lower value 0.953 | S. cerevisiae deletion strains, locus YOL012C, strain htz1 0.78 | S. cerevisiae deletion strains, locus YOL147C, strain pex11, stronger effect = lower value 1.01 | S. cerevisiae deletion strains, locus YOR001W, strain rrp6, stronger effect = lower value 0.997 | S. cerevisiae deletion strains, locus YOR061W, strain CKA2, stronger effect = lower value 1 | S. cerevisiae deletion strains, locus YOR069W, strain VPS5, stronger effect = lower value 1.01 | S. cerevisiae deletion strains, locus YOR070C, strain gyp1, stronger effect = lower value 0.999 | S. cerevisiae deletion strains, locus YOR080W, strain dia2, stronger effect = lower value 0.982 | S. cerevisiae deletion strains, locus YOR083W, strain WHI5, stronger effect = lower value 0.969 | S. cerevisiae deletion strains, locus YOR106W, strain vam3, stronger effect = lower value 0.958 | S. cerevisiae deletion strains, locus YOR136W, strain idh2, stronger effect = lower value 0.992 | S. cerevisiae deletion strains, locus YOR144C, strain elg1, stronger effect = lower value 0.998 | S. cerevisiae deletion strains, locus YOR184W, strain ser1, stronger effect = lower value 0.998 | S. cerevisiae deletion strains, locus YOR231W, strain MKK1, stronger effect = lower value 0.987 | S. cerevisiae deletion strains, locus YOR265W, strain rbl2, stronger effect = lower value 0.988 | S. cerevisiae deletion strains, locus YOR270C, strain vph1, stronger effect = lower value 0.956 | S. cerevisiae deletion strains, locus YOR290C, strain snf2, stronger effect = lower value 0.964 | S. cerevisiae deletion strains, locus YOR316C, strain cot1, stronger effect = lower value 1.01 | S. cerevisiae deletion strains, locus YPL051W, strain arl3, stronger effect = lower value 0.998 | S. cerevisiae deletion strains, locus YPL055C, strain LGE1, stronger effect = lower value 0.934 | S. cerevisiae deletion strains, locus YPL078C, strain atp4, stronger effect = lower value 0.988 | S. cerevisiae deletion strains, locus YPL106C, strain sse1, stronger effect = lower value 0.952 | S. cerevisiae deletion strains, locus YPL240C, strain hsp82, stronger effect = lower value 0.998 | S. cerevisiae deletion strains, locus YPL241C, strain CIN2, stronger effect = lower value 1.01 | S. cerevisiae deletion strains, locus YPL256C, strain CLN2, stronger effect = lower value 0.976 | S. cerevisiae deletion strains, locus YPR119W, strain clb2, stronger effect = lower value 1.01 | S. cerevisiae deletion strains, locus YPR141C, strain kar3, stronger effect = lower value 1.01 | S. cerevisiae deletion strains, locus YPR163C, strain tif3, stronger effect = lower value 1.01 | S. cerevisiae deletion strains, locus YPR167C, strain met16, stronger effect = lower value 1.01 | S. cerevisiae deletion strains, strain wtn01, stronger effect = lower value 1.01 | S. cerevisiae strains, strain wild type, stronger effect = lower value 1
